Laboratory results as given in PubChem BioAssay AID431 (Sanford-Burnham Center for Chemical Genomics, 2006).
Out of some 63,000 compounds screened, about 1,100 (1.7%) were called active. The list comes from a sample in which actives are over-represented; it also holds similar structures and randomly drawn compounds. Potency and affinity values are given separately. Unmarked numbers belong to inactive results.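 The calls were made as follows: active = compounds whose percent cytotoxicity in the single-dose primary screen, scaled between solvent and toxic-drug controls, exceeds 50; inactive = the rest.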

Assay: viability loss of HPDE-C7K cells – cell-based, fluorescence, HTS, primary screen (AID 431);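 also: 0% = DMSO solvent wells and 100% = doxorubicin-treated wells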
Conditions: HPDE-C7K KRASV12 cells, Alamar Blue viability, 48 h; at 10 µM; hits give high values

Row | Compound | cytotoxicity
1 | O=C(c1ccc2ccccc2c1)N1CCN(c2ccc(O)cc2)CC1 | 65.9% (active)
2 | N#Cc1nc(COc2ccccc2F)oc1N1CCCCCC1 | -5.8%
3 | COc1cc(C2C(C#N)=C(C)NC3=C2C(=O)CC(C)(C)C3)cc(OC)c1O (centres undefined) | 6.8%
4 | Cc1cccc(OCCCN2CCCCCC2)c1 | 18.4%
5 | COc1ccc(OC)c(C2C(C#N)=C(N)Oc3cc(N)ccc32)c1 (centres undefined) | 9.4%
6 | COc1ccc(OC)c(Nc2cc(-c3ccccc3)nc(N)n2)c1 | 57.6% (active)
7 | COc1ccc(OC)c(S(=O)(=O)n2nnc3ccccc32)c1 | 11.6%
8 | Cc1cccc(OCC(O)Cn2c(NCCCOC(C)C)nc3c2c(=O)[nH]c(=O)n3C)c1 (centres undefined) | -8%
9 | COc1ccc(OC)c(C2C=C(c3ccc(C)c(C)c3)Nc3nnnn32)c1 (centres undefined) | 6%
10 | CC(C)=C1C2C=CC1C(C(=O)Nc1cc(C)ccc1C)C2C(=O)O (centres undefined) | -14.9%
11 | CCSc1nnc(NC(=O)C(C)(C(F)(F)F)C(F)(F)F)s1 | -1.2%
12 | O=C(CSc1n[nH]c(-c2ccncc2)n1)NC1CCS(=O)(=O)C1 (centres undefined) | -7.5%
13 | O=C(CN1CCN(S(=O)(=O)c2ccc(F)cc2)CC1)Nc1ccc2c(c1)OCO2 | 0.6%
14 | N#CC1=C(N)OC2=C(C(=O)CCC2)C1c1ccc(OC(=O)N2CCOCC2)cc1 (centres undefined) | -4.6%
15 | c1ccc(Nc2ccccc2Nc2ccccn2)nc1 | -10.1%
16 | Cc1cc(C)c(C)c(S(=O)(=O)NCc2cccnc2)c1C | -6.4%
17 | Cc1cccc(-n2ncc3c(NCc4ccco4)ncnc32)c1 | 69.2% (active)
18 | c1coc(-c2nnc(SCc3cn4ccccc4n3)o2)c1 | -5.9%
19 | O=C(C1=C(O)C(=O)N(CCN2CCOCC2)C1c1ccccc1)c1cccs1 (centres undefined) | -12.1%
20 | COc1ccc2nc(-c3ccccc3)[nH]c2c1 | -5.2%
21 | CCCC(=O)c1ccc(N2CCN(C(=O)c3ccc(Br)cc3)CC2)c(F)c1 | -6.7%
22 | Cc1ccc2c(c1)NC(=O)C(CC(=O)NCCN(CC(C)C)CC(C)C)O2 (centres undefined) | 15.6%

Row | Compound | cytotoxicity
23 | COC(=O)CSc1nnc(-c2ccccc2OC)o1 | -18.2%
24 | CCOC(=O)c1c(C)[nH]c(C(=O)CN2C(=O)NC(C)(c3ccc(C)cc3)C2=O)c1C (centres undefined) | 29.2%
25 | CCOc1ccc(Cl)cc1S(=O)(=O)n1nnc2ccccc21 | 4.6%
26 | Cc1ccc(NC(=O)c2ccc(OC(=O)c3ccco3)cc2)cc1 | -14.7%
27 | COc1ccccc1-c1cc(C(=O)Nc2cccnc2)no1 | 71.3% (active)
28 | Cc1noc(C)c1CSc1ncnc2ccccc12 | 18.6%
29 | COc1ccc(CCn2c(C)ccc2C)cc1OC | -8.8%
30 | CC(C)c1ccc(S(=O)(=O)N2CCN(CC(=O)Nc3ccc4c(c3)OCO4)CC2)cc1 | 2.2%
31 | O=C(O)c1cc(C(=O)O)c(-c2ccccc2)c(C(=O)O)c1 | -12.8%
32 | COc1cccc(N2CC(O)Cn3c2nc2c3c(=O)n(CCCc3ccccc3)c(=O)n2C)c1 (centres undefined) | 7.7%
33 | Cc1ccc(NC(=O)CC(O)(C(F)(F)F)C(F)(F)F)c(Br)c1 | -6.8%
34 | CCC(=O)Nc1ccc(C(=O)n2nc(C)cc2C)cc1 | 10.7%
35 | C=CCc1ccc(OCC(O)CN2CCCCC2C)c(OC)c1 (centres undefined) | 22.6%
36 | Cc1nc(C)c(C(=O)NCc2ccc(Cl)cc2)o1 | -5.4%
37 | COc1ccc(CCNC(=O)C2CCN(S(=O)(=O)c3cc(OC)ccc3OC)CC2)cc1 | 2.3%
38 | COc1ccc2c(C)nc(Nc3nc(C)cc(C)n3)nc2c1 | -1%
39 | CC(C)Oc1ccccc1C1CC(=O)Nc2cc3c(cc21)OCCO3 (centres undefined) | 45.7%
40 | CCCCc1ccc(NC(=O)COCC)cc1 | -2.8%
41 | Cc1cc(C(=O)N2CCN(c3cccc(Cl)c3)CC2)c(C)o1 | 62.7% (active)
42 | CON(C)c1nc(Oc2ccc(=O)[nH]n2)nc(N(C)C)n1 | -15.6%
43 | CCS(=O)(=O)CCSc1nc2ccccc2o1 | -13.9%
44 | O=C(NCCc1ccccc1)C1CCCN(S(=O)(=O)c2cccnc2)C1 (centres undefined) | -7.8%

Row | Compound | cytotoxicity
45 | COc1ccccc1-c1cc(C(F)(F)F)nc(S(=O)(=O)CCCC(=O)N2CCCCC2C)n1 (centres undefined) | 50.1% (active)
46 | CCCCn1c(SCc2c(C)noc2C)nc2cc(S(N)(=O)=O)ccc21 | 39.5%
47 | CCOC(=O)c1cc2c(=O)n3cccc(C)c3nc2n(CCc2ccccc2)c1=N | -6.7%
48 | CCOc1ccc(-c2n[nH]c(C)c2Oc2ccc(OC)cc2)c(O)c1 | 16%
49 | Cc1ccc(C(=O)Nc2nc3ccccc3n2CCN2CCCC2)cc1 | -3.5%
50 | C=CCn1c(SCC(=O)Nc2ccc(N(C)C)cc2)nnc1-c1cccc(C)c1 | 33%
51 | Cc1nnc2sc(-c3csc4c3CCCC4)nn12 | 3.5%
52 | C=CCn1c2ccccc2c2nnc(SCCCn3c(=O)[nH]c4ccccc43)nc21 | 68.6% (active)
53 | CN1CCN(S(=O)C23CC4CC(CC(C4)C2)C3)CC1 (centres undefined) | -18.9%
54 | Cc1nc2c(C(=O)O)cnn2c(C)c1Cc1ccccc1F | -2.2%
55 | c1ccc2nc(N3CCOCC3)c(N3CCOCC3)nc2c1 | -2.3%
56 | CC1CC(c2ccccc2)n2nc(NC(=O)CCc3ccccc3)nc2N1 (centres undefined) | 3.9%
57 | c1ccc2c(c1)nc(Nc1ccc3c(c1)OCO3)c1nnnn12 | -10.2%
58 | COc1ccc(-c2nnc3n2-c2ccccc2SC3)cc1OC | 0%
59 | COc1cccc(NC(=O)C2CCN(c3ncccn3)CC2)c1 | 3%
60 | O=C(O)CCn1[nH]c(=O)ccc1=O | -18.2%
61 | COc1cc(-c2nc3cnccn3c2Nc2ccccc2)ccc1O | 16.3%
62 | O=C(COC(=O)c1cccc(S(=O)(=O)N2CCc3ccccc32)c1)NC1CCS(=O)(=O)C1 (centres undefined) | 23.6%
63 | Cc1ncoc1C(=O)Nc1ccc(Oc2ccccc2)cc1 | -7.3%
64 | c1ccc(N2CCOCC2)c(Nc2nc3ccccc3n3cnnc23)c1 | 0.7%
